Experimental data reported in PubChem BioAssay (NCI).
About 79,000 compounds went through this panel and 15% of them were active in at least one assay; those are over-represented in the sample as a whole. Rule as the data show it: active = growth inhibition above about 70%; inactive = the rest.

Columns and labels:
[1] = NCI Yeast Anticancer Drug Screen. Data for the rad50 strain (AID 155);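 also: 0% = growth of vehicle-only cultures of the same strain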; conditions: S. cerevisiae rad50 strain growth inhibition; at 50.0 µM; stronger effect = higher value
Summary of the method: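 Cells are treated with compound, grown, and their growth is then scored against vehicle-only cultures of the same repair-deficient yeast strain.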

[2] = NCI Yeast Anticancer Drug Screen. Data for the mec2-1 strain (AID 157); conditions: S. cerevisiae mec2-1 strain, at 50.0 µM, stronger effect = higher value
Summary of the method: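 Yeast mec2-1 mutant treated with compound. Readout: growth inhibition vs vehicle controls.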

[3] = NCI Yeast Anticancer Drug Screen. Data for the sgs1 mgt1 strain (AID 161);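 also: 0% = growth of cultures given vehicle only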; conditions: S. cerevisiae sgs1 mgt1 strain, at 50.0 µM, stronger effect = higher value
Summary of the method: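 Test agents were incubated with a DNA-repair-mutant yeast strain. Growth was then read and compared against vehicle-treated controls.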

[4] = NCI Yeast Anticancer Drug Screen. Data for the cln2 rad14 strain (AID 165);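 also: 0% = growth equal to vehicle treated cultures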; conditions: S. cerevisiae cln2 rad14 strain, at 50.0 µM, stronger effect = higher value
Summary of the method: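 cln2 rad14 yeast strain; compound exposure; growth inhibition read vs vehicle controls.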

[5] = NCI Yeast Anticancer Drug Screen. Data for the bub3 strain (AID 167); conditions: S. cerevisiae bub3 mutant strain, at 50.0 µM, stronger effect = higher value
Summary of the method: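 Part of a panel of yeast mutants defective in DNA damage repair or cell cycle regulation. Each strain is grown with compound, and inhibition is calculated relative to solvent-treated cultures.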

[6] = NCI Yeast Anticancer Drug Screen. Data for the mlh1 rad18 strain (AID 175); conditions: S. cerevisiae mlh1 rad18 strain growth inhibition; at 50.0 µM; stronger effect = higher value
Summary of the method: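 Yeast w/ defined DNA-repair lesions; compound exposure; growth vs vehicle controls → % inhibition.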

Measured: growth inhibition

CCOC(=O)C(OCC1CC=CCC1)Sc1ccccc1 (stereo unspecified)
inactive: [1] 10.6% | [2] -24.6% | [3] -4.95% | [4] -19.3% | [5] -9.7% | [6] -13.9%

CCCCOCN1COCN(COCCCC)C1=O
inactive: [1] -2.3% | [2] -17.4% | [3] -0.45% | [4] 6.95% | [5] 18.1% | [6] 6.2%

COc1ccc(CC2c3cc(OC)c(OC)cc3CCN2C(=O)OCc2ccccc2)cc1OC (stereo unspecified)
inactive: [1] 25.3% | [2] -4.1% | [3] 2.35% | [4] 19.6% | [5] 8.65% | [6] 12.1%

Brc1ccc(-c2cc(-c3ccc4c(c3)OCO4)c(-c3cccs3)n2Cc2ccccc2)cc1
inactive: [1] -17.9% | [2] -7.55% | [3] -0.5% | [4] 20.1% | [5] -24.6% | [6] -30.1%

COC(CNCCO)c1ccccc1 (stereo unspecified)
inactive: [1] 3.1% | [2] -17.6% | [3] -0.45% | [4] -89.2% | [5] -6.15% | [6] -5.45%

CCCCOc1ccc2nc(C)cc(N/N=C/c3ccc(OC)c4ccccc34)c2c1
inactive: [1] 46.4% | [2] 19.6% | [3] 44.1% | [4] 42.9% | [5] -2.35% | [6] 41.1%

CC(=O)C1C(=O)NC(=O)C1=O (stereo unspecified)
inactive: [1] -2.9% | [2] -23.5% | [3] -14.2% | [4] 0.2% | [5] -18.9% | [6] -18.9%

FC(F)(F)c1nc(=S)c2cn[nH]c2[nH]1
inactive: [1] 4.35% | [2] 31.1% | [3] 8.45% | [4] -12.2% | [5] 35.5% | [6] -5.3%

Cc1ncc2c[n+]([O-])ccn12
inactive: [1] 6.05% | [2] 10.9% | [3] -4% | [4] -1.25% | [5] 17.4% | [6] 7.8%

Oc1ccccc1-c1nc2ccccc2s1
inactive: [1] -0.25% | [2] -37% | [3] 7.85% | [4] -2.7% | [5] 10.3% | [6] -10.2%

O=c1cc(-c2cccnc2)oc2ccc(Cl)cc12
inactive: [1] 59.8% | [2] -2.8% | [3] 7.7% | [4] -33.9% | [5] 11.2% | [6] 5.85%

Cc1ccc(S(=O)(=O)OCC2CCC(=O)N2)cc1 (stereo unspecified)
inactive: [1] 20.4% | [2] -13.2% | [3] 0.5% | [4] -3.15% | [5] -3.9% | [6] 27.1%

Nc1cc(N)nc(S(=O)(=O)O)n1
inactive: [1] -5.75% | [2] -12.9% | [3] -4.7% | [4] -25.9% | [5] 3.6% | [6] -12.9%

COc1cc2c3c(c1)[nH]c(=S)n3C(=O)C(C)S2 (stereo unspecified)
inactive: [1] -15.9% | [2] -34.6% | [3] -4.9% | [4] -6% | [5] -3.85% | [6] -25.6%

CC(C)(C)C(=O)C(Cc1ccccc1)C(=O)C(C)(C)C
inactive: [1] 2.6% | [2] -11.8% | [3] 2.15% | [4] 16.8% | [5] 5.45% | [6] -1.95%

CC1(C)OC2(CC1C1(C)C=CC(=O)O1)CC1C(O)(CCC34CC13C(=O)OC4c1ccoc1)O2 (stereo unspecified)
inactive: [1] 3.95% | [2] -17.3% | [3] 3.15% | [4] 6.2% | [5] -3.1% | [6] 10.2%

CC(C)(C)NC(=O)NCc1cccc(Cl)c1
inactive: [1] 0.25% | [2] -19.6% | [3] -4.15% | [4] -36.1% | [5] -3% | [6] -3.25%

COc1ccc(/C=N/SC(c2ccccc2)(c2ccccc2)c2ccccc2)cc1
inactive: [1] 28.6% | [2] 6% | [3] 13.2% | [4] 13.4% | [5] 0.2% | [6] -4.4%

CC1(C#N)CC/C(=C\c2ccc3c(c2)OCO3)C(=O)C1 (stereo unspecified)
inactive: [1] 0.3% | [2] 16.9% | [3] 4.75% | [4] -1.1% | [5] -6.7% | [6] -4.6%

c1ccc2[nH]c(-c3nc4ccccc4s3)cc2c1
inactive: [1] -3.75% | [2] -4.45% | [3] 0.05% | [4] -60.1% | [5] -12% | [6] 1.25%

Cc1cc(C)c2c(=O)c3c(oc2c1)O[C@@](C)(CO)C[C@@H]3c1ccccc1
inactive: [1] 1.15% | [2] 11.2% | [3] 2.3% | [4] 6.05% | [5] 12% | [6] 5.2%
